Reference: PubChem BioAssay (NCI)
This is part of a sample that, as a whole, favours compounds with a hit. Of some 83,000 tested, about 20% had one in any assay.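 Single-dose data. Exposure time 48 hours. Values below 10 considered active.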 Unmarked numbers belong to inactive results. Activity calls are given as the source filed them.

Key:
Assay in all cases: NCI-60 one-dose screen, 48 h (100 = growth as untreated, 0 = no growth, -100 = all killed)
Conditions in all cases: 10 µM unless noted
[1] = tested on: SK-MEL-2 melanoma
[2] = tested on: EKVX NSCLC
[3] = tested on: SN12C renal
[4] = tested on: UO-31 renal
[5] = tested on: TK-10 renal
[6] = tested on: ACHN renal
[7] = tested on: CAKI-1 renal
[8] = tested on: A498 renal
[9] = tested on: CCRF-CEM leukemia
[10] = tested on: MOLT-4 leukemia

| SMILES | growth [1] | growth [2] [%] | growth [3] | growth [4] | growth [5] | growth [6] | growth [7] | growth [8] | growth [9] | growth [10] |
| --- | --- | --- | --- | --- | --- | --- | --- | --- | --- | --- |
| CCCCCCCCCCCCCCCCS(=O)(=O)Nc1cc(C(=O)NN)cc(C(=O)NN)c1 | 114% | 47.1 | 72.9% | 65% | 68.6% | 77.1% | 49% | 90.4% | 34.3% | 21.5% |
| COc1ccc2c(c1)CCCC21C(=O)Nc2ccccc21 (stereo not given) | 96% | 104 | 101% | 82.4% | 95.4% | 105% | 103% | 99.7% | 97.9% | 76.2% |
| C[C@@H](C[C@H](CC1CC1)c1ccccc1)c1ccc2ccccc2c1 | 109% | 101 | 103% | 90.1% | 105% | 106% | 92.9% | 100% | 96.4% | 105% |
| COc1cc2nccc(Oc3ccc(NC(=O)C4(C(=O)Nc5ccc(F)cc5)CC4)cc3)c2cc1OC(=O)c1ccc(N)cc1 | 31.3% | 25.7 | 27.6% | 9.18% (active) | 72.2% | 39.5% | 20.9% | 64% | 27.8% | 3.73% (active) |
| Cc1ccc(NC(=O)Cn2nncc2CN2C(=O)CSC2=O)cc1C | 102% | 91.3 | 105% | 91.6% | 98.8% | 100% | 96.8% | 93.3% | 106% | 103% |
| C#CC[C@@H]1C[C@]2(C)[C@H]3CC=C4[C@H]5[C@@H](C)[C@H](C)CC[C@]5(C(=O)NCCCCN)CC[C@@]4(C)[C@]3(C)CC[C@H]2C(C)(C)[C@H]1OC(C)=O | 101% | 96 | 73.8% | 59.4% | 97.7% | 89.5% | 50.5% | 118% | 30% | 14.9% |
| COc1ccc(/C(=C\c2ccc3c(c2)OCO3)C(=O)Nc2nc3ccccc3s2)cc1 | 95.2% | 102 | 98.3% | 91.9% | 104% | 96.6% | 91.4% | 99.9% | 95.4% | 70.9% |
| O=S(=O)(NCC[C@@H]1C[C@H]1c1ccc2ccccc2c1)c1ccc(C(F)(F)F)cc1 | 104% | 91.1 | 92.9% | 81.7% | 100% | 99.2% | 79.4% | 94.2% | 85% | 84.3% |
| C=CCn1c(C)nc2cc(Nc3nc(Nc4ccc5nc(C)n(CC=C)c5c4)nc4ccccc34)ccc21 | 121% | 97.1 | 96.5% | 89.3% | 130% | 104% | 101% | 125% | 94.8% | 101% |
| COc1cc2c(cc1OCCCOc1cc3c(cc1OC)C(=O)N1CCC[C@H]1C=N3)C=CC(C)(C)O2 | 88.4% | 154 | 94.3% | 96.5% | 187% | 95.7% | 106% | 98.8% | 6.05% (active) | 65% |
| C#CC[C@@H]1C[C@]2(C)[C@H]3CC=C4[C@H]5CC(C)(C)CC[C@]5(C(=O)NCCCCN)CC[C@@]4(C)[C@]3(C)CC[C@H]2C(C)(C)[C@H]1OC(C)=O | 98.9% | 81.1 | -51.2% (active) | -44.3% (active) | -27.5% (active) | -91.6% (active) | -70% (active) | 104% | 17.9% | 12.2% |
| O=C(O)C1[S][Sb]([CH](C(=O)O)[CH](C(=O)O)[Sb]2[S]C(C(=O)O)C(C(=O)O)[S]2)[S]C1C(=O)O (stereo not given) | 64.7% | 98 | 90.2% | 77.4% | 124% | 96.5% | 96.3% | 101% | 52.9% | 63.7% |
| CCCCCCCCCCCCCCCCOc1ccc(S(=O)(=O)N(C)C)cc1[N+](=O)[O-] | 97.1% | 98.8 | 93.1% | 98.5% | 86% | 93.5% | 99.1% | 118% | 114% | 103% |
| C/C=C(\C)C(C(=O)NC1CCCCC1)N(C(=O)C1CCc2cc(F)ccc2O1)c1ccc([N+](=O)[O-])cc1 (stereo not given) | 99.6% | 84.2 | 93.4% | 69.1% | 89.9% | 89.7% | 80.2% | 90.3% | 97.3% | 76.4% |
| CCCCCCCCCCCC1=NC(C)(C)CN1C(C)(C)CO | 49.4% | 64.6 | 59.8% | 46.7% | 70.3% | 56.7% | 63.2% | 90.1% | 26.6% | 74% |
| CC[C@H](Nc1nc(C)nc(N)c1C#N)c1nc2cccc(NCc3ccc(C(=O)NO)cc3)c2c(=O)n1-c1ccccc1 | 67.2% | 12.7 | 7.89% (active) | -12.5% (active) | 2% (active) | 2.03% (active) | -11.1% (active) | -27.1% (active) | 6.17% (active) | 2.8% (active) |
| CNCc1cccc2c1OCCOCCOCCC(C)S(=O)(=O)c1ccc(cc1)-c1cnc(N)c(n1)C(=O)N2 (stereo not given) | 75.2% | 52.3 | 45.9% | 44.4% | 66.8% | 18.9% | 18.6% | 6.01% (active) | 2.12% (active) | 16.4% |
| O=C(Nc1ccc(Br)cc1)Nc1ccccc1Cl | 92% | 70.9 | 84.7% | 58.9% | 125% | 84.4% | 55.2% | 86.9% | 94.8% | 63.9% |
| Cc1ccc(-c2cnc3sc4ccc(Cl)cc4n23)cc1 | 103% | 67.1 | 93% | 64.9% | 158% | 92.2% | 84.2% | 88.2% | 106% | 96.7% |
| Cc1c(-c2ccc(-c3ccccc3F)cc2)nc2ccc(F)cc2c1C(=O)O | 101% | 55 | 47.6% | 35.8% | 56% | 36.5% | 25.9% | 80.9% | 27.9% | 2.49% (active) |
| COc1ccc(/C=c2\c(=O)n(-c3ccccc3)c3nn4c(=O)c(=O)[nH]nc4n23)cc1 | 109% | 104 | 108% | 83% | 133% | 114% | 90.4% | 118% | 106% | 110% |
| COc1cc(/C=C2\C(=O)Nc3ccc(N(C)C)cc32)cc(OC)c1OC | 61.2% | 34.4 | 25.2% | 35.2% | 42.3% | 41.6% | 22.2% | -18.2% (active) | 21.9% | 36.2% |
| CCOC(=O)NNc1cccc(Cl)c1 | 116% | 90.6 | 114% | 70.6% | 120% | 93.5% | 90% | 85.5% | 103% | 113% |
| C#CC[C@@H]1C[C@]2(C)[C@H]3CC[C@@H]4[C@H]5C(C(=C)C)CC[C@]5(C(=O)NCCCCN)CC[C@@]4(C)[C@]3(C)CC[C@H]2C(C)(C)[C@H]1OC(C)=O (stereo not given in full) | 61% | 90.1 | -82.9% (active) | -97.1% (active) | -92.9% (active) | -98.3% (active) | -98.8% (active) | 108% | -11% (active) | -21.3% (active) |
| COc1ccc(NC(=O)/C=C/c2ccc(NC(=O)N3CCCC3)cc2)cn1 | 104% | 92.8 | 98.7% | 100% | 104% | 114% | 100% | 99.4% | 97% | 101% |
| CCN(CC)c1ccc(C(=N)c2ccc(N(C)C)cc2)cc1 | -4.95% (active) | 15.2 | 24.8% | 8.99% (active) | 31.4% | 30.1% | -19.9% (active) | -20.1% (active) | 21.7% | 17.7% |
| CCN(CC)CCCNc1cccc2c(C)cc(OC)nc12 | 97.4% | 114 | 88.4% | 56.9% | 96.3% | 91.6% | 96.8% | 70.3% | 102% | 78.7% |
